Shown are actives, neighbours in structure and some others; about 4% of the full set was active somewhere.
TWEAK Fn14 block = blocks TWEAK-Fn14 interaction in a reporter cell assay; TWEAK-stimulated Fn14 reporter cells, luciferase luminescence, 8 h; inhibition, % at 10 µM; hit rate 2% among 360,000; in the data active = inhibition above about 50%
TROY NFkB inh = TROY signaling inhibition; hit rate 0.98% among 360,000; Q293 LMP1-TROYcd NF-kB luciferase reporter, 4 h; inhibition, % at 10 µM;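 active = compounds whose plate-normalised and pattern-corrected inhibition of the luciferase reporter signal at the single screening dose is 50% or more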
HIF-2a inh = inhibitors of HIF-2a | 786-0 RCC cells HIF-2a reporter, luciferase luminescence, overnight | hit rate 0.72% among 360,000 | AID 624352 | inhibition, % at 18.8 µM;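 active = inhibition of the luminescence signal of 40% or more relative to plate controls, in a single-dose primary screen at 18.75 µM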
MITF TRPM1 inh = reduces MITF-dependent TRPM1 promoter luciferase signal | SK-MEL-5 TRPM1 promoter luciferase, 24 h | inhibition, % at 12.5 µM | hit rate 0.83% among 330,000 | AID 488899;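 active = mean inhibition across replicates of 60% or more, whatever share of single replicates reaches that level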
LMP1 NFkB inh = Epstein-Barr LMP1 NF-kappaB reporter inhibition; LMP1-induced NF-kappaB luciferase reporter cells, luminescence; inhibition, % at 12.5 µM; hit rate 0.69% among 350,000; in the data active = inhibition above about 41%;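 also: 0% = neutral control wells and 100% = reference inhibitor control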
Peg3 prom inh-1 = inhibitors of Peg3 promoter. HeLa PEG-Prom luciferase reporter, luminescence, overnight. inhibition, % at 20 µM. hit rate 1.7% among 360,000;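 active = inhibition of at least 50% at 20 µM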
Peg3 prom inh-2 = Peg3 promoter inhibition confirmation; HeLa PEG-Prom luciferase reporter, luminescence, overnight; AID 602417; hit rate 84% among 1,300; inhibition, % at 20 µM; shares compounds with Peg3 prom inh-1;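 active = at 20 µM dose, 40% or more inhibition averaged across four replicates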
Starred values were filed as active, the others as inactive; . = not tested or not shown; ! = repeats disagree.

SMILES	TWEAK Fn14 block	TROY NFkB inh	HIF-2a inh	MITF TRPM1 inh	LMP1 NFkB inh	Peg3 prom inh-1	Peg3 prom inh-2
c1ccc(CCNc2nc(-c3ccncc3)nc3ccccc23)cc1	29.9	34.2	17.3	17.5	-3.8	56.2*	69.3*
CN=Cc1nc(-c2ccccc2)oc1O	-0.8	-50.4	-173.9	-61.1	-1.1	-152.5	.
CN(C)CC1CCC/C(=C/c2ccc(Cl)cc2)C1=O (stereo not drawn)	3.4	-15.3	0.6	81.1*	1.3	96.1*	97.8*
COc1ccc(Cl)cc1NC(=O)C1Cc2cc(S(=O)(=O)N3CCCC3)ccc2N1C(C)=O (stereo not drawn)	-11.2	-3.0	21.6	15.5	-15.4	14.1	.
Cc1ccc(C(CC(=O)N2CCCC2)c2ccccc2)c(O)c1 (stereo not drawn)	25.9	-4.4	5.7	6.2	-0.6	2.2	.
O=C(C[C@H]1CC[C@@H](NS(=O)(=O)c2ccccc2)[C@@H](CO)O1)NCc1ccc(Cl)c(Cl)c1	.	.	-8.0	.	.	.	.
CC(C)C(NC(=O)c1ccccc1)C(=O)OCc1cc([N+](=O)[O-])cc2c1OCOC2 (stereo not drawn)	-6.8	8.1	-9.3	2.2	6.0	-4.5	.
COc1cccc(/C=N/NC(=O)c2ccc(-c3ccccc3)cc2)c1O	-24.9	4.5	12.0	69.0*	57.3*	55.4*	69.0*
O=C1NC[C@@H](c2ccccc2)OC(=O)[C@H](Cc2ccc(F)cc2)C/C=C\C[C@H]1CC(=O)N(CCO)Cc1ccccc1	15.0	12.9	7.9	-0.9	1.2	25.6	.
Cc1ccc(-c2cc(C(=O)Nc3nccs3)c3ccccc3n2)c(C)c1	45.2	1.8	10.5	1.3	5.2	90.6*	61.1*
Cc1ccc2c(c1)N(C(=O)CCC(=O)NCCCN1CC(C)CC(C)C1)CCO2 (stereo not drawn)	3.6	-3.3	1.2	7.0	7.1	-5.0	.
CN(CCO)c1cccc2c1S(=O)(=O)N[C@H](Cc1ccccc1)CO2	-1.6	-17.7	16.0	.	.	.	.
C=C(C)c1cc2c(ccc3ccc(=O)oc32)o1	-30.6	-15.8	-26.5	-6.2	-11.8	-45.3	.
CN(C)CCN(Cc1ccco1)C(=O)c1cc2c(Cl)nc3ccccc3c2s1	-63.8	-34.9	19.7	-7.8	-46.3	40.2	.
CCCC(=O)NC(c1ccc(C(C)C)cc1)c1ccc2cccnc2c1O (stereo not drawn)	29.2	33.7	18.3	49.4	61.9*	66.7*	70.0*
CN(C)c1ccc(/C=C/c2ccc3ccccc3n2)cc1	99.2*	75.6*	76.1*	72.2*	75.6*	88.5*	67.9*
COc1cc(NC(=O)c2c(F)c(F)c(F)c(F)c2F)c(OC)cc1Cl	-59.6	-28.3	24.4	39.5	6.9	69.5*	53.1*
CC(NC(=O)CSc1ncccn1)c1ccc(Cl)cc1Cl (stereo not drawn)	17.9	-37.2	-13.7	1.7	-3.6	14.8	.
Cc1cc(C)c2sc(N(CCCN(C)C)C(=O)c3ccc(S(=O)(=O)N(C)Cc4ccccc4)cc3)nc2c1	-30.7	-11.3	15.4	56.7	-4.4	97.1*	98.3*
CC(C)n1nc(C(=O)Oc2cc(Cl)ccc2Cl)c2ccccc2c1=O	0.3	-5.9	3.0	6.7	15.4	53.5*	65.1*
CC(=O)NC(c1ccc(Cl)cc1)c1ccc2cccnc2c1O (stereo not drawn)	18.8	26.4	16.7	54.9	62.9*	60.2*	70.3*
COc1ccc(CNC(=O)C(=O)NCC2OCCN2S(=O)(=O)c2cccs2)cc1 (stereo not drawn)	9.2	-6.4	-7.3	.	-0.4	-7.4	.
O=C(Nc1nccs1)c1cc(-c2ccncc2)nc2ccccc12	22.9	15.6	18.1	24.6	-4.8	6.6	.
COc1ccc(OC)c(NC(=O)c2cc3c(Cl)nc4ccccc4c3s2)c1	-67.5	29.5	6.3	8.4	13.3	64.5*	20.1
CCN(CC)CCNc1cccc2sc3ccccc3c(=O)c12	-21.8	-33.5	4.9	.	-7.2	100.8*	68.2*
SMILES	TWEAK Fn14 block	TROY NFkB inh	HIF-2a inh	MITF TRPM1 inh	LMP1 NFkB inh	Peg3 prom inh-1	Peg3 prom inh-2
COc1ccc(/C=C2/CCCC(CN(C)C)C2=O)cc1 (stereo not drawn)	-18.5	-1.0	14.5	67.9*	-33.6	97.6*	99.3*
OCCNc1ncnc2c1c(-c1ccccc1)c(-c1ccccc1)n2Cc1ccco1	13.5	8.7	21.3	9.6	1.6	6.7	.
COc1cc(SSc2cc(OC)cc([N+](=O)[O-])c2N)c(N)c([N+](=O)[O-])c1	2.6	18.9	39.5	19.0	3.3	49.6	.
COc1ccc(C(NC(=O)C(C)C)c2ccc3cccnc3c2O)cc1 (stereo not drawn)	22.1	3.9	22.6	76.3*	24.1	60.7*	65.9*
NC1=C(Br)C(=O)c2ncccc2C1=O	102.8*	68.2*	82.5*	94.1*	69.6*	102.3*	99.3*
CC(OC(=O)C1CCN(S(=O)(=O)c2ccc3c(c2)OCCO3)CC1)C(=O)NC1(C#N)CCCCC1 (stereo not drawn)	4.9	-0.7	10.7	-0.2	1.8	3.8	.
CC(/C=N/NC(=O)c1nnn(-c2nonc2N)c1CN(C)C)=C\c1ccco1	2.6	10.4	7.1	11.4	7.7	16.6	.
COC(=O)C1=C(C)N(Cc2ccccc2)C(=NCc2cccc(Cl)c2)N[C@H]1c1ccccc1	-20.8	-6.2	-1.1	11.2	9.6	101.2*	98.0*
CCCC(=O)NC(c1ccc(N(C)C)cc1)c1ccc2cccnc2c1O (stereo not drawn)	2.9	5.9	8.0	72.6*	46.7*	56.6*	68.2*
CCCc1nc2oc3c(Cl)ncnc3c2c2c1CCCC2	-6.5	2.1	19.7	27.7	-3.7	99.1*	34.4
CCc1noc(C)c1C(=O)N1CCN(S(=O)(=O)c2ccccc2C(F)(F)F)CC1	1.6	-3.9	-0.8	-10.5	-1.7	-0.1	.
CCOc1cccc2sc(N(CCCN(C)C)C(=O)c3ccc(S(=O)(=O)N(C)Cc4ccccc4)cc3)nc12	8.1	8.0	3.4	94.5*	-29.6	98.2*	94.7*
CN(C)c1ccc(C(C(=O)NC2CCCC2)N(C(=O)c2csnn2)C2CC2)cc1 (stereo not drawn)	31.0	-4.4	9.2	6.4	-1.6	12.6	.
Cc1cc(C)n2nc(C(=O)OCC(=O)Nc3ccc(F)cc3F)nc2n1	-5.2	2.5	15.1	1.0	-1.2	5.3	.
CC(C)NC(=O)N(C)C[C@H]1Oc2ncc(Br)cc2C(=O)N([C@H](C)CO)C[C@@H]1C	10.1	-18.1	18.7	.	-13.3	-13.2	.
O=C(COC(=O)c1ccccc1)NC12CC3CC(CC(C3)C1)C2	5.3	23.7	-17.7	-1.7	-0.3	-20.7	.
c1ccc(C[C@H]2CNCCN2CCCCC2CCCCC2)cc1	-0.2	-1.2	8.4	.	3.5	104.8*	98.2*
Cc1ccc(NC(=O)C(C)OC(=O)CCC2CCCCC2)cc1 (stereo not drawn)	-11.7	-7.5	-3.9	-3.6	-3.5	3.5	.
COC(=O)c1[nH]c2ccc(Cl)cc2c1NC(=O)CCN1CCN(C2CCCCC2)CC1	12.1	-11.8	18.3	2.6	0.8	3.9	.
